Results published in PubChem BioAssay (NCATS).
Several values for one entry are separate records, joined by “and”; a condition that tells them apart may be missing. Equal entries are not always repeated. Results filed as inconclusive are left out. Activity calls are given as the source filed them. Calls follow the shape of the dose curve; as a rule, active = well fitted inhibition curve with a large enough effect; inconclusive = small, poorly fitted or top-dose-only effect; inactive = no such curve, though single readings can be large or run the other way.

Each molecule was assayed against N-terminal Xaa-Pro-Lys N-methyltransferase 1 (Homo sapiens) (UniProt Q9BV86) (assay: qHTS Assay for Inhibitors of N-terminal methyltransferase 1 (NTMT1): LOPAC validation of the NTMT1 SAHH-coupled ThioGlo3 Assay (AID 1347143;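 also: SAH from peptide methylation measured as thiol fluorescence via SAHH coupling and ThioGlo3; nearly all actives have a fitted effect of over 70% in size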)). Details: recombinant NTMT1, SAHH-coupled ThioGlo3 fluorescence; series mostly up to 114 µM; activity change, negative = inhibition: at the top concentration.
Procedure, shortened: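 NTMT1 125nM + cpds (various conc.), 1 min RT; add SAM 100uM/SAHH 10uM/ThioGlo3 15uM (addition mix). SAHH-coupled thiol detection, Ex340/Em450, t0 and 30 min RT; signal normalized to background. LOPAC 1280-cpd pilot.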
% is scaled to controls: 0 for no effect and ±100 for the full control effect; potency is read from the fitted curve at half-maximal effect.

Chain of N-terminal Xaa-Pro-Lys N-methyltransferase 1 (Homo sapiens) (Q9BV86 whole entry, looked up): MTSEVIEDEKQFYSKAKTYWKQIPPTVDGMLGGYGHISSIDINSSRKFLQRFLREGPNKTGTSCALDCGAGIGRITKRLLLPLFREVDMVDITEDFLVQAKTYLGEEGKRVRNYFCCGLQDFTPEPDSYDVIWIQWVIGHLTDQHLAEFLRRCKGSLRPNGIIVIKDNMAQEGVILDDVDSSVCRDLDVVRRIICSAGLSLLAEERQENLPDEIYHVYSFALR

Row | SMILES | activity change, negative = inhibition | Potency
1 | CC(C(O)c1ccc(O)cc1)N1CCC(Cc2ccccc2)CC1 (centres undefined) | -17.3% (inactive) | –
2 | CC(=O)OCC(=O)[C@@]1(O)CC[C@H]2[C@@H]3CCC4=CC(=O)CC[C@]4(C)[C@H]3C(=O)C[C@@]21C | -13.3% (inactive) | –
3 | CC[C@H]1CN2CCc3cc(OC)c(OC)cc3[C@@H]2C[C@@H]1C[C@H]1NCCc2cc(OC)c(OC)cc21 | -18.1% (inactive) | –
4 | CCN(CC)CCCC(C)Nc1c2ccc(Cl)cc2nc2ccc(OC)cc12 (centres undefined) | – | 39.8 µM (active)
5 | CC[N+](CC)(CC)CCOc1ccc(/C=C/c2ccccc2)cc1 | – | 39.8 µM (active)
6 | NC(=O)c1ncn([C@@H]2O[C@H](CO)[C@@H](O)[C@H]2O)n1 | -5.53% (inactive) | –
7 | Cc1cc(N)c2ccccc2[n+]1CCCCCCCCCC[n+]1c(C)cc(N)c2ccccc21 | – | 39.8 µM (active)
8 | CCN(CC)C(C)CN1c2ccccc2Sc2ccccc21 (centres undefined) | – | 25.1 µM (active)
9 | N=c1c[n+](N2CCOCC2)[n-]o1 | – | 44.7 µM (active) and 50.1 µM (active)
10 | CC(C)(C)c1onc(OCP(=O)(O)O)c1CC(N)C(=O)O (centres undefined) | – | inactive
11 | C=Cc1c(C)c2cc3[nH]c(cc4nc(cc5nc(cc1[nH]2)C(C)=C5CCC(=O)O)C(CCC(=O)O)=C4C)c(C)c3C=C | – | 39.8 µM (active)
12 | CC(CN1c2ccccc2Sc2ccccc21)N(C)C (centres undefined) | – | 50.1 µM (active)
13 | COCCOC(=O)C1=C(C)NC(C)=C(C(=O)OC/C=C/c2ccccc2)C1c1cccc([N+](=O)[O-])c1 (centres undefined) | -8.2% (inactive) | –
14 | Nc1cc(=O)[nH]c(N)n1 | -20.9% (inactive) | –
